Results reported in PubChem BioAssay (Tox21).
Several values for one entry are separate records, joined by “and”; a condition that tells them apart may be missing. Equal values may be shown once. Records with an inconclusive call do not appear. Activity calls are given as the source filed them. Unless noted, calls follow the shape of the dose curve; as a rule, active = well fitted curve in the direction sought with a large enough effect in the repeat runs; inconclusive = weak or mixed curves; inactive = no such curve, though single readings can be large; an effect the other way counts as inactive or inconclusive.

Assays:
[1] = molecular target: Luciferin 4-monooxygenase (Photinus pyralis) (UniProt P08659); assay: qHTS assay to identify small molecule inhibitors of firefly luciferase (AID 1224835); also: nearly all actives have a fitted effect of over 25% in size; also: potency is read from the fitted curve at half-maximal effect
In short: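 Inhibition of purified Photinus luciferase is measured by luminescence. Substrate levels (D-luciferin, ATP) sit at their KM values. Each compound is tested in a concentration series.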

[2] = qHTS assay to identify small molecule agonists of the constitutive androstane receptor (CAR) signaling pathway - cell viability counter screen (AID 1224836); also: nearly all actives have a fitted effect of over 45% in size; also: potency is read from the fitted curve at half-maximal effect
In short: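 Fluorescence from CellTiter-Fluor indicates live cells after 23 h exposure. The human hepatoma line expresses hCAR and a CYP2B6-2.2kb reporter. Incubation medium contains 0.75 uM PK11195 (final).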

[3] = qHTS assay to identify small molecule antagonists of the constitutive androstane receptor (CAR) signaling pathway - cell viability counter screen (AID 1224837); also: nearly all actives have a fitted effect of over 45% in size; also: potency is read from the fitted curve at half-maximal effect
In short: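 Multiplexed cytotoxicity read-out for the CAR antagonist screen: double-stable HepG2-CYP2B6-hCAR cells co-treated with 50 nM CITCO (final) and compound over 15 concentrations, incubated 23 hr, then assessed by CellTiter-Fluor fluorescence.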

[4] = molecular target: Nuclear receptor subfamily 1 group I member 3 (Homo sapiens) (UniProt Q14994); assay: qHTS assay to identify small molecule agonists of the constitutive androstane receptor (CAR) signaling pathway (AID 1224839);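 also: HepG2 cells stably carrying human CAR and a CYP2B6 luciferase reporter; % is scaled to controls: 0 for no effect and ±100 for the full control effect; nearly all actives have a fitted effect of over 15% in size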
In short: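 Stable hCAR/CYP2B6-2.2kb HepG2 line in DMEM with 10% FBS; compounds (15 concentrations) and 0.75 uM PK11195 final, 24 h at 37 C/5% CO2, then ONE-Glo luminescence after 30 min.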

[5] = qHTS assay to identify small molecule antagonists of the estrogen related receptor signaling pathway with the pleiotropic PPARgamma coactivator (PGC) from Tox21 10K library - cell viability counter screen (AID 1224840; active = well fitted cell-killing curve with a large enough effect in the repeat runs, not every such curve was filed as active; also: nearly all actives have a fitted effect of over 40% in size; also: potency is read from the fitted curve at half-maximal effect)
In short: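 Step one, plate 2,000 PGC/ERR cells per well; step two, incubate 6 h at 37 C/5% CO2; step three, pin-transfer compounds; step four, incubate 17.5 h; step five, add CellTiter-Fluor and read fluorescence after 30 min.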

[6] = molecular target: Thyrotropin receptor (Homo sapiens) (UniProt P16473); assay: qHTS assay to identify small molecule agonists of the thyroid stimulating hormone receptor (TSHR) signaling pathway (AID 1224843; calls by dose curve; also: % is scaled to controls: 0 for no effect and ±100 for the full control effect; nearly all actives have a fitted effect of over 45% in size)
In short: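 Screening of the Tox21 10K collection used HEK293 cells engineered with TSHR at 800 cells per well. After a 30-min room-temperature compound exposure, HTRF cAMP reagents were added and fluorescence recorded 1 h later.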

[7] = qHTS assay to identify small molecule agonists of H2AX - cell viability counter screen (AID 1224847; calls by dose curve; also: nearly all actives have a fitted effect of over 30% in size; also: potency is read from the fitted curve at half-maximal effect)
In short: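 Viability of CHO-K1 (wild type) cells after 3 hr compound exposure was measured by CellTiter-Glo luminescence.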

[8] = qHTS RealTime-Glo MT Cell Viability Assay in HepG2 cells - 24 hour (AID 1224867); also: nearly all actives have a fitted effect of over 50% in size; also: potency is read from the fitted curve at half-maximal effect
In short: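 Compound treatment began 5 h after plating HepG2 cells (600/well) with NanoLuc luciferase and prosubstrate. Plates stayed at 37 C for 40 h; luminescence was captured at six time points, 0 h through 40 h.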

[9] = qHTS RealTime-Glo MT Cell Viability Assay in HEK293 cells - 32 hour (AID 1224868); also: nearly all actives have a fitted effect of over 50% in size; also: potency is read from the fitted curve at half-maximal effect
In short: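 Quantitative high-throughput screen of the Tox21 10K library in HEK293: cells and RealTime-Glo reagents plated together, compound added at 5 h, luminescence monitored through 40 h at 37 C.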

[10] = A CellTox Green Cytotoxicity Assay to monitor cytotoxicity in HEK293 cells - 0 hour (AID 1224869); also: % is scaled to controls: 0 for no effect and ±100 for the full control effect; nearly all actives have a fitted effect of over 50% in size
In short: (§1)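 Cytotoxicity was tracked continuously in HEK293 cells by a DNA-binding dye excluded from viable cells. Compounds were transferred in DMSO 5 h after seeding; fluorescence was recorded at intervals up to 40 h.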

[11] = A CellTox Green Cytotoxicity Assay to monitor cytotoxicity in HEK293 cells - 40 hour (AID 1224871); also: nearly all actives have a fitted effect of over 45% in size; also: potency is read from the fitted curve at half-maximal effect
In short: as §1

[12] = qHTS assay to identify small molecule agonists of the hypoxia (HIF-1) signaling pathway - cell viability counter screen (AID 1224844; calls by dose curve; also: nearly all actives have a fitted effect of over 50% in size; also: potency is read from the fitted curve at half-maximal effect)
In short: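 Tox21 10K compounds were added to HRE-bla ME-180 cells (0.5% dialyzed FBS) and incubated 17 hrs at 37C; ATP-based CellTiter-Glo luminescence then reported cell viability in the same wells.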

[13] = qHTS RealTime-Glo MT Cell Viability Assay in HepG2 cells - 40 hour (AID 1224870); also: nearly all actives have a fitted effect of over 50% in size; also: potency is read from the fitted curve at half-maximal effect
In short: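 Real-time viability: cells seeded at 600 per well together with NanoLuc and cell-permeant prosubstrate, compounds added after 5 h incubation. Luminescence tracked at 0, 8, 16, 24, 32 and 40 h of exposure.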

[14] = molecular target: Nuclear receptor subfamily 1 group I member 3 (Homo sapiens) (UniProt Q14994); assay: qHTS assay to identify small molecule antagonists of the constitutive androstane receptor (CAR) signaling pathway (AID 1224838); also: potency is read from the fitted curve at half-maximal effect; nearly all actives have a fitted effect of over 40% in size
In short: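 Compounds were titrated across 15 concentrations onto HepG2 cells double-stably expressing hCAR and a CYP2B6-2.2kb reporter, together with 50 nM CITCO (final). After 24 h at 37 C, luciferase activity was measured by luminescence.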

[15] = qHTS assay to identify small molecule antagonists of the estrogen related receptor (ERR) signaling pathway from Tox21 library (AID 1224848); also: nearly all actives have a fitted effect of over 50% in size; also: potency is read from the fitted curve at half-maximal effect
In short: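 Antagonist-mode screen of the Tox21 10K library in an NTP-provided ERR reporter cell line; 18 h compound exposure at 37 C, luminescence measured with ONE-Glo.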

[16] = qHTS assay to identify small molecule agonists of the estrogen related receptor (ERR) signaling pathway from Tox21 library (AID 1224849; calls by dose curve; also: % is scaled to controls: 0 for no effect and ±100 for the full control effect; nearly all actives have a fitted effect of over 15% in size); settings: ERR reporter cell line, ONE-Glo luciferase, 18 h; at 92.4 µM (top of the series) unless noted
In short: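 Agonist signal is luciferase luminescence from an ERR reporter cell line treated 18 h at 37 C with DMSO-dissolved compounds, read 30 min after ONE-Glo addition at room temperature.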

[17] = qHTS assay to identify small molecule agonists of H2AX (AID 1224845; active = well fitted activation curve with a large enough effect in the signal ratio in the repeat runs, not every such curve was filed as active; the % refers to the signal ratio; also: potency is read from the fitted curve at half-maximal effect)
In short: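 Phospho-H2AX Ser139 measured by HTRF (ex 320 nm; em 665 and 620 nm) after 24 hr antibody incubation. Compounds, 15 concentrations, 0.76% DMSO, were applied to CHO-K1 cells for 3hr at 37C before lysis.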

[18] = qHTS assay to identify small molecule agonists of the hypoxia (HIF-1) signaling pathway (AID 1224846; active = well fitted activation curve with a large enough effect in the signal ratio in the repeat runs, not every such curve was filed as active; the % refers to the signal ratio; also: % is scaled to controls: 0 for no effect and ±100 for the full control effect)
In short: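 Steps: seed ME-180 HRE-bla cells (2,000/well, 0.5% dialyzed FBS); incubate 5 hrs at 37C; pin-transfer compounds or DMSO; incubate 17 hrs; add LiveBLAzer B/G substrate CCF4-AM; measure reporter activation by FRET.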

[19] = qHTS assay to identify small molecule antagonists of the estrogen related receptor signaling pathway with the pleiotropic PPARgamma coactivator (PGC) from Tox21 10K library (AID 1224841; call rule not given here; also: potency is read from the fitted curve at half-maximal effect)
In short: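 Antagonism in this quantitative HTS is taken from loss of luciferase signal in PGC/ERR cells. Cells (2,000/well) are treated with compounds in DMSO after a 6 h settling period and read by One-Glo luminescence after 18 h.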

[20] = qHTS assay to identify small molecule agonists of the estrogen related receptor signaling pathway with the pleiotropic PPARgamma coactivator (PGC) from Tox21 10K library (AID 1224842); also: % is scaled to controls: 0 for no effect and ±100 for the full control effect; nearly all actives have a fitted effect of over 15% in size
In short: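 Luminescence from One-Glo (30 min, room temperature) measured after PGC/ERR cells had 18 h at 37 C with pinned compound (23 nL in DMSO). Cells had been seeded at 2,000 per well and pre-incubated 6 h.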

Sequence of Nuclear receptor subfamily 1 group I member 3 (Homo sapiens) (Q14994 whole entry, looked up): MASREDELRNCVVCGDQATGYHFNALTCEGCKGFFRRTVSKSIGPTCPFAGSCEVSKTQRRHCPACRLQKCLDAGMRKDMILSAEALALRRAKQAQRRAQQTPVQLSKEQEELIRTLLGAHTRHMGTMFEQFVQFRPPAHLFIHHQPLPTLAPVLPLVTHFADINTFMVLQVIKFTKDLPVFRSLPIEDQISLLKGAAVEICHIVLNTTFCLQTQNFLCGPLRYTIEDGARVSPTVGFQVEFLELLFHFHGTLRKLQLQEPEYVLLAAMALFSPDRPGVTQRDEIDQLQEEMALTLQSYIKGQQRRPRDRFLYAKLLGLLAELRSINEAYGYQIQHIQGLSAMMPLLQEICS
Sequence of Thyrotropin receptor (Homo sapiens) (P16473 whole entry, looked up): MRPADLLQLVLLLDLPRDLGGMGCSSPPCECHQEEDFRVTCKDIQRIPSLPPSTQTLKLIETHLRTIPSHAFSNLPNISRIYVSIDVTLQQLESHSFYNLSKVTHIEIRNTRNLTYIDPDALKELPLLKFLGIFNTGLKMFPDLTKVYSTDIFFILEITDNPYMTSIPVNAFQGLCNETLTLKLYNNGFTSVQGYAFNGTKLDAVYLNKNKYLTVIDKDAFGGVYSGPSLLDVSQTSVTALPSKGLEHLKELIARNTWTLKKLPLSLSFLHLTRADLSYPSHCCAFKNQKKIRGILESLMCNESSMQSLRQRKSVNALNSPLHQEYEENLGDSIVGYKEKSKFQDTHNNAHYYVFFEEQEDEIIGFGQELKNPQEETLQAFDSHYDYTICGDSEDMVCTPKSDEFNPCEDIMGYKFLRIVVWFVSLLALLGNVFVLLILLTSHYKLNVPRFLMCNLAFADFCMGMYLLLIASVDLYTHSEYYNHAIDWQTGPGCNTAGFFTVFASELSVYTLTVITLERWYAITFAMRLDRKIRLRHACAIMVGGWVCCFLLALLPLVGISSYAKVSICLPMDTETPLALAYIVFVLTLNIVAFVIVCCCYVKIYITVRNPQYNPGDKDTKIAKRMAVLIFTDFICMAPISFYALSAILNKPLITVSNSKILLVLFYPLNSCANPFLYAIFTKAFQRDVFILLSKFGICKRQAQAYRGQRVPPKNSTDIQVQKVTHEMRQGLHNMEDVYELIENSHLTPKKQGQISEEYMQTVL
Sequence of Luciferin 4-monooxygenase (Photinus pyralis) (P08659 whole entry, looked up): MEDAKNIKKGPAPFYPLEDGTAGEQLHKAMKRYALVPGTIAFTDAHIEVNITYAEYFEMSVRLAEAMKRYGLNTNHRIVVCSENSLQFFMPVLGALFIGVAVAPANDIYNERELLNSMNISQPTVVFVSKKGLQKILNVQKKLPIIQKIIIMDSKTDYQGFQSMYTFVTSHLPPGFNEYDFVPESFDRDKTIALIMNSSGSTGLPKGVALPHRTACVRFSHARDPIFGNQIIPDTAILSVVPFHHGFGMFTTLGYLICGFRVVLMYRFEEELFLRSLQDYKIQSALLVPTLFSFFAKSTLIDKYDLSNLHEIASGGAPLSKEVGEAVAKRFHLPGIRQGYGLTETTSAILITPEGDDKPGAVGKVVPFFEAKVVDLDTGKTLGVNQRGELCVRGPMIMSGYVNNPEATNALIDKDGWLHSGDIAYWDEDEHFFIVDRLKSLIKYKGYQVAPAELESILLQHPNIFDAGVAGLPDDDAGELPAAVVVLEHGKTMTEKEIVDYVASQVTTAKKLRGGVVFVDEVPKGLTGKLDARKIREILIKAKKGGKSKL

c1cc(OCC2CO2)cc(OCC2CO2)c1 (centres undefined)
inactive: Potency [1] | Potency [2] | Potency [3] | Potency [4] | Potency [6] | Potency [7] | Potency [8] | Potency [10] | Potency [11]
active: Potency [5] 68 µM | Potency [9] 17.2 µM

N#CSCSc1nc2ccccc2s1
inactive: Potency [4]
active: Potency [1] 35.6 µM | Potency [2] 61.1 µM | Potency [3] 27.3 µM | Potency [5] 61.1 µM | Potency [12] 6.92 µM | Potency [8] 38.9 µM | Potency [9] 19.5 µM | Potency [13] 24.5 µM | Potency [11] 11 µM

O=C1NCN(c2ccccc2)C12CCN(CCCC(c1ccc(F)cc1)c1ccc(F)cc1)CC2
inactive: Potency [1] | Potency [4] | Potency [6] | activity change, positive = activation [16] -32.9% [at 42.5 µM] | Potency [10]
active: Potency [2] 16.8 µM | Potency [3] 13.3 µM | Potency [14] 13.3 µM | Potency [12] 10.7 µM | Potency [7] 49.2 µM | Potency [15] 21.1 µM | Potency [8] 6.74 µM | Potency [9] 19 µM | Potency [11] 23.9 µM

CCCCCCCCCCCCOC(=O)c1cc(O)c(O)c(O)c1
active: Potency [2] 68.3 µM | Potency [3] 68.3 µM | Potency [17] 11.3 µM | Potency [7] 100 µM | Potency [9] 3.87 µM and 3.47 µM | Potency [13] 54.9 µM | Potency [11] 34.5 µM and 49 µM
inactive: Potency [1] | Potency [4] | Potency [6]

CCCCCCCC(C)=O
inactive: Potency [1] | Potency [2] | Potency [3] | Potency [5] | Potency [6] | Potency [12] | Potency [17] | outcome [18] | Potency [7] | Potency [9] | Potency [10] | Potency [13] | Potency [11]

CC1=CP(=O)(c2ccccc2)CC1 (centres undefined)
inactive: Potency [1] | Potency [2] | Potency [3] | Potency [5] | Potency [19] | Potency [20] | Potency [6] | Potency [12] | Potency [17] | outcome [18] | Potency [15] | activity change, positive = activation [16] -5.03% | Potency [8] | Potency [9] | Potency [10] | Potency [11]

CN(Cc1cc(Br)cc(Br)c1N)C1CCCCC1
inactive: Potency [1] | Potency [2] | Potency [3] | Potency [5] | Potency [19] | Potency [20] | Potency [12] | Potency [15] | activity change, positive = activation [16] -11.1% [at 42.5 µM] | Potency [8] | Potency [10] | Potency [13]

CC1(C)C(=O)N(CO)C(=O)N1CO
inactive: Potency [1] | Potency [2] | Potency [3] | Potency [5] | Potency [6] | Potency [17] | outcome [18] | Potency [7] | Potency [8] | Potency [9] | Potency [10] | Potency [13]

Clc1cccnc1
inactive: Potency [1] | Potency [2] | Potency [3] | Potency [5] | Potency [6] | Potency [12] | Potency [17] | outcome [18] | Potency [7] | Potency [8] | Potency [9] | Potency [10] | Potency [13] | Potency [11]

CCCCCCC(C)OC(=O)COc1nc(F)c(Cl)c(N)c1Cl (centres undefined)
inactive: Potency [1] | Potency [2] | Potency [3] | Potency [5] | Potency [19] | Potency [20] | Potency [12] | outcome [18] | activity change, positive = activation [16] -16.7% | Potency [8] | Potency [9] | Potency [10] | Potency [13] | Potency [11]
active: Potency [7] 113 µM

Oc1ccc(-c2ccccc2)c(Cl)c1
inactive: Potency [2] | Potency [3] | Potency [5] | Potency [6] | Potency [17] | Potency [8] | Potency [10] | Potency [13]
active: Potency [1] 39.9 µM | Potency [7] 89.8 µM | Potency [9] 24.5 µM

Cc1cncc(C)c1
inactive: Potency [1] | Potency [2] | Potency [3] | Potency [4] | Potency [20] | Potency [6] | Potency [12] | Potency [17] | outcome [18] | Potency [15] | Potency [8] | Potency [9]

CNC(=S)NN
inactive: Potency [1] | Potency [6] | activity change, positive = activation [16] -71.8% | Potency [10] | Potency [13]
active: Potency [2] 43.3 µM | Potency [3] 17.2 µM | Potency [5] 13.7 µM | Potency [19] 9.69 µM | Potency [17] 89.8 µM | Potency [15] 13.7 µM

CCC(C)C(=O)OC (centres undefined)
inactive: Potency [1] | Potency [2] | Potency [3] | Potency [5] | Potency [20] | Potency [6] | Potency [12] | Potency [17] | outcome [18] | Potency [15] | activity change, positive = activation [16] -4.99% | Potency [8] | Potency [9] | Potency [11]

CCCCCCCC(=O)OCC
inactive: Potency [1] | Potency [2] | Potency [3] | Potency [5] | Potency [19] | Potency [20] | Potency [6] | Potency [12] | Potency [17] | outcome [18] | Potency [7] | Potency [15] | activity change, positive = activation [16] 0.783% | Potency [8] | Potency [9] | Potency [10] | Potency [11]

Cn1cccc1
inactive: Potency [1] | Potency [2] | Potency [3] | Potency [5] | Potency [19] | Potency [20] | Potency [6] | Potency [12] | Potency [17] | outcome [18] | Potency [7] | Potency [15] | activity change, positive = activation [16] -4.51% | Potency [9] | Potency [10] | Potency [13] | Potency [11]
